Measurements from PubChem BioAssay (NCI).
This is part of a sample that, as a whole, favours compounds with a hit. Of some 83,000 tested, about 20% had one in any assay.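 Assay: single dose, 48 h. Readout: percent growth (0 = no net growth; negative = cell death). Active: <10.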 Activity calls are given as the source filed them.

These molecules were tested on SR leukemia (assay: NCI-60 one-dose screen, 48 h (100 = growth as untreated, 0 = no growth, -100 = all killed)). Settings: 10 µM unless noted.

| Structure (SMILES) | growth |
| --- | --- |
| Cc1cc(C)cc(NC(=O)Cn2cc(COn3nnc4ccccc43)nn2)c1 | 90.1% (inactive) |
| CC(=O)Nc1cccc(Nc2nc(NCc3ccccc3)c3ccccc3n2)c1 | -45.3% (active) |
| Clc1cccc(Cl)c1/C=C/c1cc(/C=C/c2ccc(Br)cc2)c2ccccc2n1 | 92.4% (inactive) |
| Cn1cc(-c2cc3nc(-c4cn(C)c5ncc(Br)cc45)cc(N)n3n2)c2ccccc21 | -20.7% (active) |
| N#Cc1c(-c2ccccc2Cl)cc(-c2c[nH]c3ccccc23)[nH]c1=O | 9.99% (active) |

The molecules below were run on RPMI-8226 leukemia in the same assay as above. Settings: 10 µM unless noted.

| Structure (SMILES) | growth |
| --- | --- |
| Cc1ccc(S(=O)(=O)c2nc(S(=O)(=O)c3ccc(C)cc3)c(N3CCC(O)CC3)s2)cc1 | 53.4% (inactive) |
| Cc1sc2c(c1C)C(c1ccc(Cl)cc1)=N[C@@H](CC(=O)NCCCCCNC(=O)COc1ccc(C3CCC(=O)NC3=O)cc1)c1nnc(C)n1-2 (some centres not stated) | -3.88% (active) |
| COc1ccc2c(c1)C(=N/N=C(\C)c1ccc(OC)c(S(N)(=O)=O)c1)C(=O)N2 | 83% (inactive) |
| COc1cc2oc(-c3cccc(C(=O)Nc4ccc(Cl)cc4)c3)cc(=O)c2c(OCCNC(=O)[C@H](CCC(=O)OC(C)(C)C)NC(=O)OC(C)(C)C)c1OC | 78.1% (inactive) |
| COc1ccc(-c2nc3cc(C)ccc3n2CC(=O)N=Nc2c(O)[nH]c3ccc(Cl)cc23)cc1 | 41.8% (inactive) |
| C=CC[N+](C)(C)CCn1c2ccccc2c2nc3cc(C)c(C)cc3nc21 | 95.1% (inactive) |
| O=C(c1ccc(OCCN2CCOCC2)cc1)C1[C@H](c2ccc(Cl)cc2)[C@@H](c2ccccc2)NC12C(=O)Nc1ccc(Br)cc12 (some centres not stated) | 9.08% (active) |
